# Data published in PubChem BioAssay (NCI).
# Compounds without any hit were thinned out: in the full panel of roughly 83,000, 20% have a hit.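 Note: values are percent growth. 100 is the growth of untreated cells, values between 100 and 0 indicate rising inhibition; between -100 and 0 indicates cell death.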 Activity calls are given as the source filed them. How the source made its calls: active means growth percent below 10; inactive means the rest.
# System: KM12 colon
# Assay: NCI-60 one-dose screen, 48 h (100 = growth as untreated, 0 = no growth, -100 = all killed)
# Details: 10 µM unless noted
row,Compound,growth
1,[2H]C([2H])([2H])Oc1ccc(F)cc1/C=C/C(=O)/C=C(O)/C=C/c1cc(F)ccc1OC([2H])([2H])[2H],98.4% (inactive)
2,C=CC(=O)Nc1ccc(Nc2nccc(-c3ccc(N4CCCC4)c(C#N)c3)n2)cc1,14.6% (inactive)
3,N#CC1=C(N)Oc2ccc3ccccc3c2C1c1ccc([N+](=O)[O-])cc1 (stereo not drawn),95.5% (inactive)
4,CCOC(=O)c1nn(CC(O)c2ccccc2)c(NC(=O)Nc2cccc(F)c2)c1C (stereo not drawn),104% (inactive)
5,Nn1c(=O)c(=O)[nH]c2c(cnn2-c2ccccc2)c1=O,107% (inactive)
6,O=[N+]([O-])c1cc(NS(=O)(=O)c2ccccc2)ccc1NS(=O)(=O)c1ccccc1,103% (inactive)
7,C=C1C(=O)O[C@H]2[C@H]1CC/C(COC(=O)NCc1ccc(Cn3c(=O)sn(-c4ccc(C#N)cc4)c3=O)cc1)=C\CC[C@@]1(C)O[C@@H]21,101% (inactive)
8,Cc1nc2c(c(=O)[nH]1)C(c1ccccc1)c1ccc3ccccc3c1O2 (stereo not drawn),26.2% (inactive)
9,COC1=C(C)C(=O)N2[C@@H]1[C@H](c1ccccc1)OC21C=CC(=O)C=C1,52.8% (inactive)
10,COc1cccc(CCNc2ncnc3c2ncn3Cc2nnc3c4ccccc4c(Cl)nn23)c1,80% (inactive)
11,Fc1ccc(Cn2cc(CSc3nc4ccccc4o3)nn2)cc1,97.6% (inactive)
12,CC(=O)ON1CCCC(P(=O)(OCCSC(=O)C(C)(C)C)OCCSC(=O)C(C)(C)C)C1=O (stereo not drawn),5.16% (active)
13,O=c1cc(-c2ccccc2)[nH]c2ncc(-c3ccc(F)cc3)n12,44.4% (inactive)
